Where a structure was tested more than once in an assay, its records may differ in their call. Activity calls are given as the source filed them. Rule for the calls: active = hit-call score of the fitted dose curve at least 0.9, where 1 is the maximum; inactive = score below 0.9.
What was measured:
[1] = read-out: Intercellular Adhesion Molecule 1 (ICAM1), ICAM1 (gene 3383); assay: BSK_BE3C_ICAM1: BioMAP Diversity Plus: BE3C Assay for Intercellular Adhesion Molecule 1 (ICAM1) Biomarker Activity (AID 2284278); settings: primary human bronchial epithelial cells
How it was run: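 Primary human bronchial epithelial cells were exposed to compound for 24 h, after which cell-surface ICAM-1 was quantified by ELISA. Activity was fitted in the gain-of-signal direction against DMSO as negative control and baseline.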

[2] = read-out: Interferon-inducible T-cell alpha chemoattractant (ITAC), CXCL11 (gene 6373); assay: BSK_BE3C_ITAC: BioMAP Diversity Plus: BE3C Assay for Interferon-inducible T-cell alpha chemoattractant (ITAC) Biomarker Activity (AID 2284279); settings: primary human bronchial epithelial cells
How it was run: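 Steps: dose human bronchial epithelial cells with chemical; incubate 24 h; measure I-TAC by ELISA; fit endpoint in positive direction against DMSO control. Cytotoxicity was checked in parallel cultures by SRB staining at harvest.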

[3] = read-out: Interleukin-8 (IL8), CXCL8 (gene 3576); assay: BSK_BE3C_IL8: BioMAP Diversity Plus: BE3C Assay for Interleukin-8 (IL8) Biomarker Activity (AID 2284280); settings: primary human bronchial epithelial cells
How it was run: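 Primary human bronchial epithelial cells (BE3C system) exposed 24 h; IL-8 measured by ELISA and fitted in positive direction versus DMSO. Overt cytotoxicity assessed by SRB total-protein staining in parallel cultures.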

[4] = read-out: Epidermal growth factor receptor (EGFR), EGFR (gene 1956); assay: BSK_BE3C_EGFR: BioMAP Diversity Plus: BE3C Assay for Epidermal growth factor receptor (EGFR) Biomarker Activity (AID 2284281); settings: primary human bronchial epithelial cells
How it was run: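 Human primary bronchial epithelial cells (BE3C system) dosed with chemicals; EGFR measured by ELISA at 24 h, fitted in the positive direction relative to DMSO. Cytotoxicity tracked in parallel cultures by SRB total-protein staining.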

KRT18 (gene 3875) = assay: BSK_BE3C_Keratin818: BioMAP Diversity Plus: BE3C Assay for Keratin 818 Biomarker Activity (AID 2284282); settings: primary human bronchial epithelial cells
Protocol: BSK_BE3C is a cell-based, multiplexed-readout assay that uses bronchial epithelial cell, a human lung primary cell, with measurements taken at 24 hours after chemical dosing in a 96-well plate.BSK_BE3C_Keratin818 is an assay component measured in the BSK_BE3C assay. It measures Keratin 8/18 antibody related to regulation of gene expression using ELISA technology.Data from the assay component BSK_BE3C_Keratin818 was analyzed at the endpoint, BSK_BE3C_Keratin818, in the positive analysis fitting direction relative to DMSO as the negative control and baseline of activity. Using a type of binding reporter, gain or loss-of-signal activity can be used to understand protein changes. […]
(§1) The levels of cell surface (or secreted, indicated by the prefix "s") biomarker endpoints were measured by ELISA. Overt cytotoxicity to cells in confluent adherent cultures (all systems other than the BT system) was assessed by measuring total protein levels using sulforhodamine B (SRB) staining in parallel cultures at the time of biomarker measurements, indicated as SRB endpoints. For proliferation assays for adherent cell types, individual cell types are cultured at sub-confluence and relative cell numbers quantified by SRB staining at time points optimized for each system (48 h: 3C and CASM3C systems; 72 h: BT and HDF3CGF systems; 96 h: SAg system). […] Plates were read after 6 h.

[5] = read-out: Matrix Metallopeptidase 9 (MMP9), MMP9 (gene 4318); assay: BSK_BE3C_MMP9: BioMAP Diversity Plus: BE3C Assay for Matrix Metallopeptidase 9 (MMP9) Biomarker Activity (AID 2284283); settings: primary human bronchial epithelial cells
How it was run: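 Cells were dosed, incubated 24 h, then assayed for MMP-9 by ELISA; activity was fitted upward against DMSO. The system used human lung primary bronchial epithelial cells, with SRB total-protein staining run alongside for cytotoxicity.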

[6] = read-out: Plasminogen activator inhibitor-1 (PAI1), SERPINE1 (gene 5054); assay: BSK_CASM3C_PAI1: BioMAP Diversity Plus: CASM3C Assay for Plasminogen activator inhibitor-1 (PAI1) Biomarker Activity (AID 2284284); settings: primary human coronary artery smooth muscle cells;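 note: PAI-1 protein level measured by ELISA 24 h after dosing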
[7] = read-out: Monocyte Chemoattractant Protein-1 (MCP1), CCL2 (gene 6347); assay: BSK_hDFCGF_MCP1: BioMAP Diversity Plus: hDFCGF Assay for Monocyte Chemoattractant Protein-1 (MCP1) Biomarker Activity (AID 2284285); settings: primary human foreskin fibroblasts
How it was run: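 Human foreskin fibroblasts (hDFCGF system) were exposed to compound and secreted MCP-1 was measured by ELISA after 24 hours. Activity was fitted relative to DMSO. Cytotoxicity was checked by SRB total-protein staining in parallel cultures.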

[8] = read-out: Vascular cell adhesion molecule 1 (VCAM1), VCAM1 (gene 7412); assay: BSK_IMphg_VCAM1: BioMAP Diversity Plus: IMphg Assay for Vascular cell adhesion molecule 1 (VCAM1) Biomarker Activity (AID 2284286); settings: primary human endothelial cells with macrophages
Protocol: BSK_IMphg is a cell-based, multiplexed-readout assay that uses venular endothelial cells and macrophages, a human vascular primary cell, with measurements taken at 24 hours after chemical dosing in a microplate: 96-well plate.BSK_IMphg_VCAM1 is an assay component measured in the BSK_IMphg assay. It measures VCAM-1 antibody related to regulation of gene expression using ELISA technology.Data from the assay component BSK_IMphg_VCAM1 was analyzed at the endpoint, BSK_IMphg_VCAM1, in the positive analysis fitting direction relative to DMSO as the negative control and baseline of activity. Using a type of binding reporter, gain or loss-of-signal activity can be used to understand protein changes. […]
as §1

[9] = read-out: Intercellular Adhesion Molecule 1 (ICAM1), ICAM1 (gene 3383); assay: BSK_hDFCGF_ICAM1: BioMAP Diversity Plus: hDFCGF Assay for Intercellular Adhesion Molecule 1 (ICAM1) Biomarker Activity (AID 2284287); settings: primary human foreskin fibroblasts
How it was run: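 Primary human foreskin fibroblasts (hDFCGF system) dosed with chemical; ICAM-1 quantified by ELISA at 24 h relative to DMSO. Parallel SRB total-protein staining to assess overt cytotoxicity.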

Cn1cnc([N+](=O)[O-])c1Sc1ncnc2nc[nH]c12
outcome [1]: inactive | outcome [2]: inactive | outcome [3]: inactive | outcome [4]: inactive | outcome (KRT18 (gene 3875)): inactive | outcome [5]: inactive | outcome [6]: inactive | outcome [7]: inactive | AC50 [8]: 9.14 µM (active) | outcome [8]: inactive | outcome [9]: inactive
